# Experimental data reported in ChEMBL document CHEMBL3988442, “University of Dundee, Small-Polar-MMV Screening Library” (2021).
# About 13,000 (27%) of roughly 48,000 compounds showed an effect of 50% or more. The list shows a part of the results.
# Test system: Wolbachia pipientis
# Assay: Anti-Wolbachia Cell-Based Screen
# Format: functional
# Design: scale not given: in the data most compounds retested in dose-response had high values
# Conditions: 5 µM
row,Structure (SMILES),Percent Effect
1,CC(=O)N(c1ccc(F)cc1)c1nc(CN2CCCC2C(C)C)cs1 (stereo unspecified),-4.339%
2,COC(C)c1nc(CN2CCNCC2)cs1 (stereo unspecified),8.778%
3,O=C(NC1CCc2ccccc2C1)N1CCN(C(=O)C2CCC2)CC1 (stereo unspecified),-14.39%
4,COC(=O)C(O)C1CCN(CCc2ccc(C)cc2)CC1 (stereo unspecified),-9.232%
5,CNc1ncccc1CN1CCN(C)CC(C(N)=O)C1 (stereo unspecified),105.8%
6,CNC(=O)COc1ccc(CNCc2ccc(F)cc2F)cc1,-7.839%
7,Cn1cc(S(=O)(=O)NCC(C)(O)c2ccsc2)cn1 (stereo unspecified),76.2%
8,CN(C)c1cnnc(N2CCN(C(=O)CCC3CCCCC3)CC2)c1,3.23%
9,COCC(=O)NC(c1ccc(Cl)cc1)C(F)(F)F (stereo unspecified),5.635%
10,Cc1cc(NCc2cn(C)nc2-c2cccnc2)n(C)n1,80.93%
11,COCCN1CCN(C)C2(CCN(C(=O)c3ccnnc3)CC2)C1=O.O=C(O)C(F)(F)F,1.549%
12,CN(C)C(=O)c1ccccc1NCCCOc1cccc(C#N)c1,-15.07%
13,CC(C)CN1C[C@@H]2C(=O)NC3(CCN(C(=O)c4cccnc4)CC3)[C@@H]2C1,1.9%
14,Cn1c(NC(=O)CNC(=O)C2CC2)nc2cc(Cl)ccc21,-0.3531%
15,CC(NC(=O)N1CCC[C@H]1CO)c1noc(-c2ccccc2)n1 (stereo partly specified),5.475%
16,CC(=O)NC1CCN(c2ncnc3c2c(C)nn3C)C1 (stereo unspecified),-10.72%
17,O=C(NCCCn1cccn1)C1COCC(=O)N1Cc1ccccc1 (stereo unspecified),-30.45%
18,COc1cc(-c2cnnc(NCCSC)n2)cc(OC)c1OC,-5.891%
19,CCNC(=O)C1CCN(c2cc(-c3ccccc3)nc3cc(C)nn23)C1 (stereo unspecified),-12.78%

row,Structure (SMILES),Percent Effect
1,CCOc1ccc(CC(=O)N2CCN(c3nccn3C)CC2)cc1.Cl,-3.351%
2,COc1ncccc1NC(=O)N1CCCC1c1cc(C)no1 (stereo unspecified),-4.048%
3,CCN1CCN(C[C@H]2CC[C@@H](Cc3ccc4c(c3)OCO4)O2)CC1,15.13%
4,CCn1nnc2c1C(COCCN(C)C)CN(Cc1ccco1)C2.O=C(O)C(F)(F)F.O=C(O)C(F)(F)F (stereo unspecified),92.71%
5,CC(NC(=O)NCc1ccoc1)c1ccc2c(c1)CC(=O)N2 (stereo unspecified),110.9%
6,O=C(CCc1nnc2ccccn2c1=O)NCc1ccc2c(c1)OCO2,110.3%
7,CC(C)Oc1ccc(CNC(=O)C2CCC(=O)N2)cn1 (stereo unspecified),3.42%
8,COC(=O)CN(C)C1CCc2ccccc21 (stereo unspecified),-6.999%
9,Cc1nonc1NC(=O)C1SCCc2ccccc21 (stereo unspecified),-22.17%
10,Cc1nc(C(C)(C)NC(=O)Nc2cccc(C#N)c2)no1,-15.63%
11,Cc1ccnc(N2CCN(C3CCS(=O)(=O)C3)CC2)n1 (stereo unspecified),0.9659%
12,O=C(NC(CN1CCCC1)c1ccccc1)c1c(O)cc(F)cc1F (stereo unspecified),-3.42%
13,Cc1cn2c(=O)c(-c3ccnc(NC4CCOCC4)n3)cnc2s1,101.9%
14,O=c1[nH]nc(CNc2ncc(Br)cn2)[nH]1,1.625%
15,CN(C)c1ccc(NC(=O)N2CCCCC2c2ncc[nH]2)cn1 (stereo unspecified),3.844%
16,CCCC1(CO)CCCN(C(=O)CCCn2nc(C)cc2C)C1 (stereo unspecified),0.5939%
17,Cc1cnc(N2CCCC3(CCN(Cc4csc(C)n4)C3=O)C2)nc1.O=C(O)C(F)(F)F.O=C(O)C(F)(F)F (stereo unspecified),-16.03%
18,CC(C)CC(NC(=O)c1cccc(F)c1F)C(=O)Nc1cc[nH]n1 (stereo unspecified),-2.094%
19,COc1c(C2CCCN2CC(=O)Nc2cc(C)no2)c(C)nn1C (stereo unspecified),-8.496%

row,Structure (SMILES),Percent Effect
1,COCCC(=O)N1CCC2(CCN(Cc3cccc(F)c3)C2)C1 (stereo unspecified),0.08604%
2,Cc1ccc(-c2noc([C@@H]3C[C@H](NC(=O)NC(C)C)CN3C)n2)cc1,-7.192%
3,Cc1cc(N2CCC(O)(CN(C)C(=O)CCN)C2)c2cnccc2n1 (stereo unspecified),98.27%
4,CCN(C)c1ncnc2c1CCN(Cc1nccs1)CC2.O=C(O)C(F)(F)F.O=C(O)C(F)(F)F,-6.805%
5,O=C(NCc1nc(-c2ncccn2)no1)c1ccc(C2CCCO2)s1 (stereo unspecified),1.896%
6,Cc1noc(C)c1CN(C)C(=O)c1n[nH]c(N)c1-c1ccccc1,103.1%
7,N[C@@H]1CCN(Cc2ccccc2CS(=O)(=O)c2ccccc2)C[C@H]1O,-11.48%
8,CC(NC(=O)CCc1cccc(OC2CCCC2)c1)c1nncn1C (stereo unspecified),-2.207%
9,Cc1ccc(-c2ncc(C(=O)N3CCCC(CCN)C3)c(O)n2)cc1 (stereo unspecified),0.928%
10,COCCC(=O)N(CCC#N)c1ccc2c(c1)OCCO2,95.73%
11,COc1c(CNCc2ccccc2Cn2ccnc2)c(C)nn1C,97.96%
12,FC(F)(F)Oc1ccc(-c2c[nH]c([C@@H]3COCCN3)n2)cc1,-3.996%
13,CC(C)N1CCC(Cc2cncc(-c3ccccc3C(=O)O)n2)C1 (stereo unspecified),128.5%
14,Cc1ccc(C(C)(C)CNC(=O)NC(C)Cn2cncn2)cc1 (stereo unspecified),14.21%
15,O=C(O)Cn1ccc(=O)c2cc(Cl)ccc21,96.7%
16,COc1ncccc1NC(=O)NCC1CC1,5.858%
17,O=S(=O)(NC[C@H]1OC[C@@H](NCc2cccs2)[C@@H]1O)c1ccccc1,-1.267%
18,O=C(CCCc1ccccn1)N1CCC(Nc2cccnn2)CC1,-8.554%
